About 83,000 compounds went through this panel and 20% of them were active in at least one assay; those are over-represented in the sample as a whole.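 96-well plates, one dose, 48 hours. Percent growth reported; active if below 10.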 Values without a mark were called inactive. The source made the active and inactive calls.
System: OVCAR-4 ovarian
Assay: NCI-60 one-dose screen, 48 h (100 = growth as untreated, 0 = no growth, -100 = all killed)
Details: 10 µM unless noted

Which growth does the source give for `O=C(Nn1c(NCC(=O)N2c3ccccc3Sc3ccccc32)nnc1-c1ccc(O)cc1)c1ccccc1` here?
The growth was 105%.

`N#C/C(=C\c1cccc2cnccc12)n1nnc2cccc(F)c21` was tested. Which growth did it give?
Its growth is 38.7%.

Which growth does the source give for `O=C(S)CNC(=O)c1ccccc1` here?
Its growth is 110%.

How did the growth turn out when `CN(C)c1ccc2nc3ccc(=[N+](C)C)c([N+](=O)[O-])c-3sc2c1` was run?
The growth was 0.851% (active).

Which growth does the source give for `O=C1c2ccccc2NC(n2sc3ccccc3c2=O)N1c1ccccc1` (stereo unspecified) here?
Its growth is 98.5%.

`Cc1nc2ccccc2c(/C=C/c2ccccc2)c1C(=O)/C=C/c1ccc(C(F)(F)F)cc1` was tested. Which growth did it give?
The growth was -42.8% (active).

How did the growth turn out when `CCOC(=O)c1nc(Nc2ccc(C(C)=O)cc2)sc1C` was run?
Its growth is 96.4%.

Which growth does the source give for `Oc1ccc(Cl)cc1Cc1cc(Cl)cc(Cl)c1O` here?
The growth was 17.5%.

`COc1nc2ccc(C)cc2cc1-c1nc2c(cnn2-c2ccc(Br)cc2)c(=O)[nH]1` was tested. Which growth did it give?
The growth was 58%.

Which growth does the source give for `CC(=O)OC[C@H]1OC(Sc2sc(C(=O)c3ccc(Cl)cc3)c(N)c2-c2nc3ccccc3s2)[C@H](OC(C)=O)[C@@H](OC(C)=O)[C@@H]1OC(C)=O` (stereo partly specified) here?
The growth was 52.5%.

How did the growth turn out when `O=C1NC(=O)C(Cn2cnc3ccccc32)N1` (stereo unspecified) was run?
The growth was 105%.

Which growth does the source give for `COc1cc(/C=C/C(=O)/C=C/c2cc(OC)c3c(c2OC)OCO3)c(OC)c2c1OCO2` here?
The growth was 32%.

With `COc1c(B(O)O)cc(C)cc1-c1nc2ccc3[nH]ncc3c2c2c1CCCC2` as the compound, how does the growth read?
Its growth is 102%.

For `CCCCCCN(CCCCCC)c1ccc(/C=C2/SC(=O)NC2=O)c(C)c1`, which growth is on record?
The growth was 69.6%.

How did the growth turn out when `COC(=O)c1ccc2[nH]c(O)c(C(=Nc3ccc(N(C)C(=O)CN4CCN(C)CC4)cc3)c3ccccc3)c2c1` was run?
The growth was 34.2%.

For `CCOC(=O)CC1C(COC(=O)NC)OC(n2cnc3c(NC(=O)Nc4ccccc4)ncnc32)C1O[Si](C)(C)C(C)(C)C` (stereo unspecified), which growth is on record?
The growth was 41.6%.

For `CN1C(=O)N(C)C2Nn3c(s/c(=C\c4ccccc4)c3=O)=NC21` (stereo unspecified), which growth is on record?
The growth was 101%.

`COc1cc(C(=O)c2cc(C)c3[nH]c4ccc(C)cc4c3c2C)cc(OC)c1OC` was tested. Which growth did it give?
Its growth is 53%.

`CC(=O)N1CCN(c2ccc(OCC3CO[C@](Cn4ccnc4)(c4ccc(Cl)cc4Cl)O3)cc2)CC1` (stereo partly specified) was tested. Which growth did it give?
Its growth is 67.6%.

With `CN1CCN(Cc2ccc(NC(=O)c3cncc(C#Cc4cnccc4C#N)c3)cc2C(F)(F)F)CC1` as the compound, how does the growth read?
Its growth is 35.9%.

With `CCOC(=O)/C(C#N)=C\Nc1ccc2ncnc(Nc3ccc(Cl)cc3Cl)c2c1` as the compound, how does the growth read?
Its growth is 95.1%.

`Cn1cc(C(=O)c2nc(-c3cn(C)c4ccc(F)cc34)no2)c2cc(F)ccc21` was tested. Which growth did it give?
The growth was 90.8%.

Which growth does the source give for `c1cc(-c2nnc(SSc3ncnc4nc[nH]c34)o2)ccn1` here?
Its growth is 63.3%.

How did the growth turn out when `CN(C)CC#Cc1ccc2ncc(C#N)c(Nc3ccc(F)c(Cl)c3)c2c1` was run?
The growth was 38.1%.

Which growth does the source give for `C#Cc1cccc(NC(=O)Nc2ccccc2NC(=O)CCl)c1` here?
The growth was -33.4% [8.25 µM] (active).

With `COc1ccc2c(c1OC)C(=O)O[C@H]2[C@H]1c2c(cc3c(c2OC)OCO3)CCN1C` as the compound, how does the growth read?
The growth was 105%.

For `Cc1ccc2c(-c3cc(-c4ccccc4)nc(N)c3C#N)cc(=O)oc2c1`, which growth is on record?
Its growth is 114%.

How did the growth turn out when `C[C@]12CC[C@@H]3c4cc(OC(F)F)c(OS(N)(=O)=O)cc4CC[C@H]3[C@@H]1CC[C@@H]2O` was run?
Its growth is 63.2%.

`CC(=O)Oc1ccccc1C(=O)N=C1[Se]CCCN1C(=O)c1ccccc1OC(C)=O` was tested. Which growth did it give?
The growth was 78.8%.

`N#Cc1c(-c2ccc(Cl)cc2)nc2c(c(-c3ccccc3)nn2-c2ccccc2)c1-c1ccc(O)cc1` was tested. Which growth did it give?
Its growth is 64.7%.

`CC(=O)c1ccc(Nc2nc(C(C)=O)c(C)s2)cc1` was tested. Which growth did it give?
The growth was 94.4%.

With `O=C(CCCCCCSc1nc(-c2ccccc2)cc(-c2ccccc2)n1)NO` as the compound, how does the growth read?
The growth was 59.1%.

`Cc1cc(Cl)ccc1NS(=O)(=O)c1ccc(-c2cnc(C3CC3)o2)cc1` was tested. Which growth did it give?
Its growth is 40%.

For `Brc1ccc2[nH]cc(-c3nc(-c4c[nH]c5ccncc45)cs3)c2c1`, which growth is on record?
Its growth is -77.8% (active).

With `COc1cc(C(=O)/C=C/c2c(Cl)nc3sccn23)cc(OC)c1OC` as the compound, how does the growth read?
The growth was 90.6%.

How did the growth turn out when `N/C(=N\c1nc2ccccc2s1)NC(=O)Nc1cccc2ccccc12` was run?
Its growth is 60.8%.

For `NC1CCN(c2nc(Nc3cccc(C(F)(F)F)c3)c3c(=O)[nH]ccc3n2)CC1`, which growth is on record?
The growth was -49.7% (active).

`COc1ccc(/C=N/Nc2cc(=O)[nH]c3ccc(Cl)cc23)cc1` was tested. Which growth did it give?
The growth was 43.1%.

System: SK-OV-3 ovarian
Assay: as above
Details: 10 µM unless noted

How did the growth turn out when `O=C(Nn1c(NCC(=O)N2c3ccccc3Sc3ccccc32)nnc1-c1ccc(O)cc1)c1ccccc1` was run?
Its growth is 101%.

With `N#C/C(=C\c1cccc2cnccc12)n1nnc2cccc(F)c21` as the compound, how does the growth read?
Its growth is 90.2%.

`O=C(S)CNC(=O)c1ccccc1` was tested. Which growth did it give?
Its growth is 89.4%.

For `CN(C)c1ccc2nc3ccc(=[N+](C)C)c([N+](=O)[O-])c-3sc2c1`, which growth is on record?
The growth was 59.2%.

For `O=C1c2ccccc2NC(n2sc3ccccc3c2=O)N1c1ccccc1` (stereo unspecified), which growth is on record?
The growth was 103%.

`Cc1nc2ccccc2c(/C=C/c2ccccc2)c1C(=O)/C=C/c1ccc(C(F)(F)F)cc1` was tested. Which growth did it give?
Its growth is 7.69% (active).

How did the growth turn out when `CCOC(=O)c1nc(Nc2ccc(C(C)=O)cc2)sc1C` was run?
The growth was 107%.

Which growth does the source give for `Oc1ccc(Cl)cc1Cc1cc(Cl)cc(Cl)c1O` here?
Its growth is 70.8%.

How did the growth turn out when `COc1nc2ccc(C)cc2cc1-c1nc2c(cnn2-c2ccc(Br)cc2)c(=O)[nH]1` was run?
The growth was 43.3%.

How did the growth turn out when `CC(=O)OC[C@H]1OC(Sc2sc(C(=O)c3ccc(Cl)cc3)c(N)c2-c2nc3ccccc3s2)[C@H](OC(C)=O)[C@@H](OC(C)=O)[C@@H]1OC(C)=O` (stereo partly specified) was run?
The growth was 90.5%.

With `O=C1NC(=O)C(Cn2cnc3ccccc32)N1` (stereo unspecified) as the compound, how does the growth read?
Its growth is 101%.

Which growth does the source give for `COc1cc(/C=C/C(=O)/C=C/c2cc(OC)c3c(c2OC)OCO3)c(OC)c2c1OCO2` here?
Its growth is 78.2%.

For `COc1c(B(O)O)cc(C)cc1-c1nc2ccc3[nH]ncc3c2c2c1CCCC2`, which growth is on record?
The growth was 63.5%.

With `CCCCCCN(CCCCCC)c1ccc(/C=C2/SC(=O)NC2=O)c(C)c1` as the compound, how does the growth read?
Its growth is 96.5%.

How did the growth turn out when `COC(=O)c1ccc2[nH]c(O)c(C(=Nc3ccc(N(C)C(=O)CN4CCN(C)CC4)cc3)c3ccccc3)c2c1` was run?
Its growth is 5.32% (active).

For `CCOC(=O)CC1C(COC(=O)NC)OC(n2cnc3c(NC(=O)Nc4ccccc4)ncnc32)C1O[Si](C)(C)C(C)(C)C` (stereo unspecified), which growth is on record?
The growth was 94.9%.

Which growth does the source give for `CN1C(=O)N(C)C2Nn3c(s/c(=C\c4ccccc4)c3=O)=NC21` (stereo unspecified) here?
The growth was 100%.

How did the growth turn out when `COc1cc(C(=O)c2cc(C)c3[nH]c4ccc(C)cc4c3c2C)cc(OC)c1OC` was run?
Its growth is 36.9%.

Which growth does the source give for `CC(=O)N1CCN(c2ccc(OCC3CO[C@](Cn4ccnc4)(c4ccc(Cl)cc4Cl)O3)cc2)CC1` (stereo partly specified) here?
The growth was 95.5%.

`CN1CCN(Cc2ccc(NC(=O)c3cncc(C#Cc4cnccc4C#N)c3)cc2C(F)(F)F)CC1` was tested. Which growth did it give?
Its growth is 101%.

`CCOC(=O)/C(C#N)=C\Nc1ccc2ncnc(Nc3ccc(Cl)cc3Cl)c2c1` was tested. Which growth did it give?
The growth was 97%.

`Cn1cc(C(=O)c2nc(-c3cn(C)c4ccc(F)cc34)no2)c2cc(F)ccc21` was tested. Which growth did it give?
The growth was 81%.

For `c1cc(-c2nnc(SSc3ncnc4nc[nH]c34)o2)ccn1`, which growth is on record?
The growth was 32.8%.

With `CN(C)CC#Cc1ccc2ncc(C#N)c(Nc3ccc(F)c(Cl)c3)c2c1` as the compound, how does the growth read?
Its growth is 17.4%.

`C#Cc1cccc(NC(=O)Nc2ccccc2NC(=O)CCl)c1` was tested. Which growth did it give?
Its growth is 85.3% [8.25 µM].

Which growth does the source give for `COc1ccc2c(c1OC)C(=O)O[C@H]2[C@H]1c2c(cc3c(c2OC)OCO3)CCN1C` here?
Its growth is 111%.

How did the growth turn out when `Cc1ccc2c(-c3cc(-c4ccccc4)nc(N)c3C#N)cc(=O)oc2c1` was run?
The growth was 104%.

With `C[C@]12CC[C@@H]3c4cc(OC(F)F)c(OS(N)(=O)=O)cc4CC[C@H]3[C@@H]1CC[C@@H]2O` as the compound, how does the growth read?
Its growth is 40.8%.

For `CC(=O)Oc1ccccc1C(=O)N=C1[Se]CCCN1C(=O)c1ccccc1OC(C)=O`, which growth is on record?
Its growth is 141%.

`N#Cc1c(-c2ccc(Cl)cc2)nc2c(c(-c3ccccc3)nn2-c2ccccc2)c1-c1ccc(O)cc1` was tested. Which growth did it give?
The growth was 96.9%.

With `CC(=O)c1ccc(Nc2nc(C(C)=O)c(C)s2)cc1` as the compound, how does the growth read?
Its growth is 101%.

With `O=C(CCCCCCSc1nc(-c2ccccc2)cc(-c2ccccc2)n1)NO` as the compound, how does the growth read?
Its growth is 47.8%.

`Cc1cc(Cl)ccc1NS(=O)(=O)c1ccc(-c2cnc(C3CC3)o2)cc1` was tested. Which growth did it give?
Its growth is 50.8%.

How did the growth turn out when `Brc1ccc2[nH]cc(-c3nc(-c4c[nH]c5ccncc45)cs3)c2c1` was run?
The growth was 87.6%.

With `COc1cc(C(=O)/C=C/c2c(Cl)nc3sccn23)cc(OC)c1OC` as the compound, how does the growth read?
The growth was 83.3%.

How did the growth turn out when `N/C(=N\c1nc2ccccc2s1)NC(=O)Nc1cccc2ccccc12` was run?
The growth was 40.4%.

`NC1CCN(c2nc(Nc3cccc(C(F)(F)F)c3)c3c(=O)[nH]ccc3n2)CC1` was tested. Which growth did it give?
Its growth is -76.1% (active).

`COc1ccc(/C=N/Nc2cc(=O)[nH]c3ccc(Cl)cc23)cc1` was tested. Which growth did it give?
Its growth is 95.2%.

From PubChem BioAssay (NCI)
